From PubChem BioAssay
D1 antag = blocks dopamine activation of the human D1 receptor. P21728. HEK293 TREx D1 cells, calcium flux, dopamine EC80; hits give low values. activity change, negative = inhibition, % at 10 µM. actives 3.2% (n = 360,000); in the data active = activity change below about -30%; note: % is set by controls: 0 for no effect and ±100 for the full control effect
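After overnight tetracycline induction at 30 C, force-coupled D1 HEK293 cells took up a no-wash calcium dye at room temperature. Compounds were added and monitored 180 s, and the response to EC80 dopamine was then recorded.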
D1 PAM = enhances dopamine response at the human D1 receptor; P21728; HEK293 TREx D1 cells, calcium flux, dopamine EC20 potentiation; potentiation, % at 10 µM; actives 0.036% (n = 360,000); AID 504651; in the data active = potentiation above about 30%; note: 0% is about no effect
D3 ag = D3 dopamine receptor (human) agonism; P35462; D3R DiscoveRx beta-arrestin cells, luminescence, 90 min; max activation, %; actives 0.58% (n = 410,000); in the data active = max activation above about 30%; note: 0% is about no effect
Target sequence (P35462 whole entry, looked up): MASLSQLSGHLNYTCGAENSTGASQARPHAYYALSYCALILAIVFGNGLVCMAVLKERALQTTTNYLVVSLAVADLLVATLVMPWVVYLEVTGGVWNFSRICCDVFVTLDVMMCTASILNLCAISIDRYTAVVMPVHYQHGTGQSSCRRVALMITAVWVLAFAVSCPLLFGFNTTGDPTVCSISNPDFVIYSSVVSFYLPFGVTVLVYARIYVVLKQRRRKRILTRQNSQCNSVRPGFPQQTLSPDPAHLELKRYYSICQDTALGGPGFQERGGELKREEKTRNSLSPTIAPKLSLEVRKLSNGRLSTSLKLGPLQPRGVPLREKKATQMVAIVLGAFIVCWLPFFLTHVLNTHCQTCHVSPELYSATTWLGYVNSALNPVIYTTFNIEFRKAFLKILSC
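Cells at 1500/well, incubated overnight, then treated with pinned compounds (dopamine as control) for 90 min at 37 degrees C. DiscoveRx reagent added for 30 - 60 minutes at room temperature; luminescence read.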
D3 antag = blocks the human D3 dopamine receptor | actives 2.5% (n = 360,000) | P35462 | max response, negative = inhibition, % | AID 652054 | D3R cells, DiscoveRx beta-arrestin luminescence, antagonist mode; hits give low values; in the data active = max response below about -50%; inconclusive = no clear call, values can overlap the other calls; note: % is set by controls: 0 for no effect and ±100 for the full control effect
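Cells plated overnight at 1500 cells/well, then exposed to library compounds with dopamine controls for 90 minutes at 37 degrees C. DiscoveRx reagent added for 30–60 minutes at room temperature; luminescence read, quantitative HTS format.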
D1 agonist = activates the human D1 dopamine receptor; P21728; HEK293 T-REx D1 cells, calcium flux, agonist mode; activation, % at 2 µM; actives 1% (n = 360,000); AID 504660; in the data active = activation above about 30%; note: 0% is about no effect
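Agonism was scored from calcium flux recorded over 180 s (1 read/s) after pintool compound addition, following a 10-cycle baseline. Cells were inducible force-coupled HEK293 TREx D1, plated overnight at 30 C and loaded with no-wash calcium dye.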
An asterisk follows results filed as active; u = inconclusive; x = not tested or not shown. Only some compounds are listed: those with a hit (about 6% of all), similar ones and a draw of the others.

SMILES	D1 antag	D1 PAM	D3 ag	D3 antag	D1 agonist
CCCc1cc(-c2n[nH]c(C)c2-c2ccc(C(=O)OCC)o2)c(O)cc1O	63	-2	35*	-27	65*
CCOc1ccc(CCNC(=O)c2cccc(-n3c(C)nc4cccnc43)c2C)cc1	0	1	-9	x	1
C=CCN(CC=C)CCOc1cc(C)ccc1[N+](=O)[O-]	-2	-4	-11	u	2
O=C(NCCc1ccc(Cl)cc1)C1CCN(S(=O)(=O)c2ccc3[nH]ccc3c2)CC1	-5	0	13	x	6
COc1ncnc2c1sc1nc(-c3ccccc3)c3c(c12)CCCC3	23	5	37*	9	2
CCc1ccc(NC(=O)CSc2c(C)cnc3c2c(=O)n(C)c(=O)n3C)cc1	x	-1	3	x	-2
CN(C(=O)c1cc(-c2ccccc2O)on1)c1ccccc1	-9	2	4	x	5
Oc1c(Br)cc(Br)cc1CNc1cccc2cccnc12	0	4	-3	-58*	9
CC1CCN(c2ccc(NC(=O)Cc3ccccc3)cc2)CC1	-6	-5	-23	-8	-1
Cc1ccc(Nc2nc(NCCO)c3ccccc3n2)cc1C	-38*	-11	10	5	13
Clc1ccc(Cl)c(OCCN2CCCC2)c1	11	-3	0	-75*	2
Fc1cccc(NC(=S)N2CCc3ccccc32)c1	-10	-2	-1	-8	5
C=CCC(NCc1ccccc1)c1ccc(OC)cc1 (centres undefined)	-34*	11	-18	-24	6
O=C(COc1ccccc1[N+](=O)[O-])N(C1CCCCC1)C1CCS(=O)(=O)C1 (centres undefined)	15	-4	1	17	3
Cc1cc2n(n1)CCCN2C(=O)Nc1cccc(C)c1C	3	1	-1	x	2
Cn1c(=O)c2c(nc(N3CCOCC3)n2Cc2cccc(Br)c2)n(C)c1=O	6	-4	7	x	0
O=C(CSc1ncc2c(n1)-c1ccccc1N(Cc1ccc(Cl)cc1)S2(=O)=O)c1ccccc1	-4	-5	-4	x	4
COc1cc(-c2nc3n(n2)C(c2ccc(F)cc2)C(C(N)=O)=C(C)N3)cc(OC)c1OC (centres undefined)	16	1	-2	x	2
COc1ccc(NC(=O)Cn2ncc3c4ccccc4n(Cc4ccccc4)c3c2=O)cc1OC	-4	-1	2	x	-1
COc1ccc(-n2ncc3c(=O)n(CC(C)=O)cnc32)cc1	-34*	-4	4	-11	2
Cc1ccccc1CS(=O)(=O)CCC(=O)NCCCN1CCN(c2ccccc2F)CC1	-6	-10	3	-60*	-1
CCN(CC)CCNC(=S)Nc1ccc(Cl)cc1	-1	-3	-11	-51*	12
COc1ccc(N2CCN(c3ncnc4onc(C)c34)CC2)cc1	-36*	-9	0	x	21
O=C1NC(c2ccc3ccccc3c2)Nc2ccccc21 (centres undefined)	x	x	-5	-22	x
O=C1C=C(Nc2ccccc2)C(=O)c2ccccc21	7	-2	-5	-5	6
SMILES	D1 antag	D1 PAM	D3 ag	D3 antag	D1 agonist
CN1CCC(=C(c2ccccc2)c2ccc(Br)cc2)CC1	x	x	-26	-99*	x
COc1ccc(NC(=O)c2cnc(SCC(=O)Nc3nc4ccc(C)cc4s3)n(C)c2=O)cc1	x	3	0	x	1
COc1c(Cl)cc(Cl)cc1C(=O)Nc1ccc(NC(C)=O)cc1	3	1	-18	21	3
CCOc1ccc(/C=N/N(C)c2ccccc2)cc1OC	-1	-1	1	-54*	4
O=C(Nc1nnc(C2CC2)s1)c1ccc(Cl)c(S(=O)(=O)N2CCc3ccccc3C2)c1	16	-6	41*	0	3
Cc1ccc(C)n1CCN1CCN(C(=O)c2ccc(Cl)cc2)CC1	-16	-4	-13	-78*	0
CN(C)c1ccc(/C=c2\sc3n(c2=O)CCCN=3)cc1	3	-4	-1	3	46*
CC(Oc1ccc(F)cc1)C(=O)Nc1cc(-c2ccc(F)c(F)c2)no1 (centres undefined)	-41*	-1	-1	x	111*
Cc1cn2c(=O)cc(COC(=O)c3cccc(NC(=O)COc4ccccc4)c3)nc2s1	-10	-1	-2	x	0
O=c1oc2cc([N+](=O)[O-])ccc2nc1/C=C(\O)c1cccc(Br)c1	1	-1	15	-56*	2
COc1ccc(/C=N/NC(=O)c2ccc3c(c2)NC(=O)C(C)(C)O3)cc1OC	-20	-6	23	52	0
Cc1cccc(-n2cc(CN3CCN(c4ccccn4)CC3)c(-c3cccc(F)c3)n2)c1	0	3	-10	u	2
CC(C)N=c1scc(-c2cccs2)n1/N=C/c1ccc(O)c(O)c1O	-6	-3	64*	49	8
O=C(N/N=C/c1cc([N+](=O)[O-])ccc1O)C1C2CCCCC21 (centres undefined)	-6	-1	x	x	0
CCn1cc(C(=O)OCC(=O)Nc2cc(Cl)ccc2OC)c(=O)c2ccc(C)nc21	0	1	-3	x	-2
CC(=O)c1ccc(OCC(O)COc2ccc(C(C)=O)cc2)cc1	-9	5	0	-14	1
COc1ccc(Cn2c(C)nc3ccc([N+](=O)[O-])cc3c2=O)cc1	-30*	-6	-2	-18	12
Cc1ccc(S(=O)(=O)NCCSc2nnnn2-c2ccc(Cl)c(C(=O)O)c2)cc1	-1	-3	-3	x	-1
CCOc1ccccc1NC(=O)c1ccc2c(c1)CCCN2S(C)(=O)=O	-11	9	-6	x	1
O=C1N(Cc2cccc(C(F)(F)F)c2)c2ccccc2S(=O)(=O)N1c1cccc(Cl)c1	-19	0	6	x	4
CCc1cccc(NC(=O)c2oc3ccc4c(c3c2C)C(=O)CC(C)(C)O4)c1	-4	1	6	x	3
CC(=O)N1CCc2c(sc3c2c(=O)n(-c2ccc(C)cc2)c(=O)n3CC(=O)Nc2ccccc2)C1	38	-1	4	x	2
Cc1ccc(-n2cc(CNCCCn3cccn3)c(-c3cccc(C)c3)n2)cc1	-41*	-15	-20	-73*	44*
O=C1N/C(=C\c2ccc(O)cc2)C(=O)c2ccccc21	4	1	0	24	32*
CCN1CCN(CC(=O)Nc2ccc(Cl)c(S(=O)(=O)N(C)C)c2)CC1	17	3	-17	4	5
CCN(CC)CCC(C)OC(c1ccccc1)c1ccccc1 (centres undefined)	26	-3	-4	-53*	10
CCN(CC)C(=O)COc1ccc(/C(C)=N/NC(=O)c2ccccc2O)cc1	-51*	-4	2	-5	2
N#C/C(=C\c1ccc(F)cc1)C(=O)NCC1CCCO1 (centres undefined)	4	2	0	x	1
CC1(Oc2ccccc2)CCN(Cc2ccc(-c3ccccn3)cc2)C1 (centres undefined)	x	x	-13	-79*	x
